Source: the supplement of paper PMC9262897, “Low-cost anti-mycobacterial drug discovery using engineered E. coli” (Nature Communications, 2022)
Structures can show the parent of a compound that is named as a salt. ± gives the standard deviation of the averaged measurements.

Columns and labels:
Experiment in all cases: growth (OD600 after 10 h); higher = more growth (less inhibition)
[1] = tested on: E. coli TESEC Alr+ wild-type control; details: compound 0.1 mM; raw OD600 reference: median of DMSO wells 0.241, cell-free background 0.041
Method: (§1)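 TESEC Mtb Alr E. coli, or the Alr+ wild-type control, in 384-well plates with Prestwick library compounds at 0.1 mM and 1% DMSO, across arabinose induction levels of 1E3 to 1E7 nM. Growth is read as OD600 after 10 h at 37 °C in triplicate biological replicates.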

E. coli TESEC Mtb Alr [2] = details: compound 0.1 mM
Method: as §1

E. coli TESEC Mtb Asd = details: compound 0.1 mM
Method: (§2)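 TESEC E. coli strains in which the native enzyme is deleted and replaced by arabinose-inducible Mtb Asd, DapB, CysH or TrpD, each grown in its selective medium. Strains were screened against the Prestwick library at 0.1 mM and 1% DMSO in 384-well format at low and high arabinose induction. Growth is read as OD600 after 10 h in triplicate.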

E. coli TESEC Mtb DapB = details: compound 0.1 mM
Method: as §2

[3] = tested on: E. coli TESEC Alr+ wild-type control; details: compound 0.1 mM; raw OD600 reference: median of DMSO wells 0.49, cell-free background 0.052
Method: (§3)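 TESEC Mtb Alr E. coli (ΔaraC ΔtolC ΔentC Δalr ΔdadX, arabinose-inducible Mtb Alr) or the Alr+ wild-type control strain, grown in defined M9-fructose medium without D-alanine in 96-well plates with Prestwick library compounds at 0.1 mM and 1% DMSO. Low Alr induction is 0.1 µM arabinose and high induction is 10 mM arabinose.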

E. coli TESEC Mtb Alr [4] = details: compound 0.1 mM; remark: listed apart in the source
Method: as §3

[5] = arabinose 1000 nM, raw OD600 reference: median of DMSO wells 0.294, cell-free background 0.041
[6] = arabinose 10000 nM, raw OD600 reference: median of DMSO wells 0.264, cell-free background 0.041
[7] = arabinose 100000 nM, raw OD600 reference: median of DMSO wells 0.201, cell-free background 0.041
[8] = arabinose 1000000 nM, raw OD600 reference: median of DMSO wells 0.193, cell-free background 0.041
[9] = arabinose 10000000 nM, raw OD600 reference: median of DMSO wells 0.146, cell-free background 0.041
[10] = arabinose induction (level): High, raw OD600 reference: median of DMSO wells 0.331, cell-free background 0.041
[11] = arabinose induction (level): Low, raw OD600 reference: median of DMSO wells 0.417, cell-free background 0.041
[12] = arabinose induction (level): High, raw OD600 reference: median of DMSO wells […], cell-free background 0.041
[13] = arabinose induction (level): Low, raw OD600 reference: median of DMSO wells 0.227, cell-free background 0.041
[14] = arabinose 100 nM, raw OD600 reference: median of DMSO wells 0.413, cell-free background 0.052
[15] = arabinose 10000000 nM, raw OD600 reference: median of DMSO wells […], cell-free background 0.052

| SMILES | growth [1] | growth (E. coli TESEC Mtb Alr [2]; [5]) | growth (E. coli TESEC Mtb Alr [2]; [6]) | growth (E. coli TESEC Mtb Alr [2]; [7]) | growth (E. coli TESEC Mtb Alr [2]; [8]) | growth (E. coli TESEC Mtb Alr [2]; [9]) | growth (E. coli TESEC Mtb Asd; [10]) | growth (E. coli TESEC Mtb Asd; [11]) | growth (E. coli TESEC Mtb DapB; [12]) | growth (E. coli TESEC Mtb DapB; [13]) | growth [3] | growth (E. coli TESEC Mtb Alr [4]; [14]) | growth (E. coli TESEC Mtb Alr [4]; [15]) |
| --- | --- | --- | --- | --- | --- | --- | --- | --- | --- | --- | --- | --- | --- |
| Nc1ccn([C@@H]2O[C@H](CO)[C@@H](O)[C@@H]2O)c(=O)n1 [Cytarabine] | 0.24 ± 0.0059 | 0.307 ± 0.0036 | 0.247 ± 0.0079 | 0.214 ± 0.025 | 0.1685 ± 0.00085 | 0.171 ± 0.002 | 0.309 ± 0.032 | 0.305 ± 0.02 | 0.224 ± 0.024 | 0.229 ± 0.026 | 0.552 ± 0.051 | 0.406 ± 0.0096 | 0.31 ± 0.0066 |
| O=C(O)/C=C/c1ccc(Cn2ccnc2)cc1 [Ozagrel hydrochloride] | 0.229 ± 0.006 | 0.268 ± 0.019 | 0.263 ± 0.0041 | 0.197 ± 0.025 | 0.179 ± 0.0082 | 0.143 ± 0.0023 | 0.248 ± 0.03 | 0.422 ± 0.035 | 0.176 ± 0.0061 | 0.207 ± 0.023 | 0.482 ± 0.076 | 0.397 ± 0.017 | 0.372 ± 0.014 |
| CN(Cc1cnc2nc(N)nc(N)c2n1)c1ccc(C(=O)N[C@@H](CCC(=O)O)C(=O)O)cc1 [Methotrexate] | 0.225 ± 0.0067 | 0.285 ± 0.011 | 0.244 ± 0.013 | 0.195 ± 0.011 | 0.155 ± 0.0048 | 0.144 ± 0.002 | 0.24 ± 0.055 | 0.359 ± 0.022 | 0.2 ± 0.0058 | 0.254 ± 0.022 | 0.102 ± 0.0015 | 0.277 ± 0.14 | 0.126 ± 0.0066 |
| C[C@H]1[C@H](NC(=O)/C(=N\OC(C)(C)C(=O)O)c2csc(N)n2)C(=O)N1S(=O)(=O)O [Aztreonam] | 0.161 ± 0.011 | 0.0624 ± 0.0045 | 0.0463 ± 0.0008 | 0.136 ± 0.014 | 0.177 ± 0.005 | 0.172 ± 0.0037 | 0.161 ± 0.009 | 0.11 ± 0.0038 | 0.188 ± 0.0055 | 0.186 ± 0.026 | 0.385 ± 0.016 | 0.0511 ± 0.0047 | 0.277 ± 0.016 |
| Nc1nc2[nH]cc(CCc3ccc(C(=O)N[C@@H](CCC(=O)O)C(=O)O)cc3)c2c(=O)[nH]1 [Pemetrexed disodium] | 0.258 ± 0.0062 | 0.303 ± 0.017 | 0.274 ± 0.019 | 0.218 ± 0.029 | 0.184 ± 0.0046 | 0.156 ± 0.0069 | 0.281 ± 0.0067 | 0.405 ± 0.063 | 0.19 ± 0.019 | 0.231 ± 0.013 | 0.56 ± 0.081 | 0.416 ± 0.013 | 0.32 ± 0.012 |
| C[C@](N)(Cc1ccc(O)c(O)c1)C(=O)O [Methyldopa (L,-)] | 0.241 ± 0.011 | 0.298 ± 0.0073 | 0.27 ± 0.0043 | 0.24 ± 0.021 | 0.188 ± 0.017 | 0.146 ± 0.0063 | 0.356 ± 0.044 | 0.458 ± 0.041 | 0.187 ± 0.0082 | 0.226 ± 0.022 | 0.508 ± 0.05 | 0.411 ± 0.015 | 0.345 ± 0.026 |
| CC(C)NCC(O)c1ccc2ccccc2c1 (stereo not drawn) [Pronethalol hydrochloride] | 0.245 ± 0.013 | 0.305 ± 0.0032 | 0.2658 ± 0.0016 | 0.207 ± 0.023 | 0.187 ± 0.0061 | 0.142 ± 0.0032 | 0.247 ± 0.045 | 0.431 ± 0.085 | 0.194 ± 0.015 | 0.225 ± 0.03 | 0.473 ± 0.048 | 0.403 ± 0.012 | 0.351 ± 0.017 |
| CNCCCN1c2ccccc2CCc2ccccc21 [Desipramine hydrochloride] | 0.184 ± 0.0044 | 0.228 ± 0.021 | 0.275 ± 0.013 | 0.199 ± 0.021 | 0.1277 ± 0.00069 | 0.168 ± 0.0031 | 0.157 ± 0.011 | 0.222 ± 0.03 | 0.171 ± 0.014 | 0.202 ± 0.0094 | 0.578 ± 0.053 | 0.403 ± 0.01 | 0.287 ± 0.011 |
| COc1ccc2c(c1)C(=O)N(CCc1ccc(S(=O)(=O)NC(=O)NC3CCCCC3)cc1)C(=O)C2(C)C [Gliquidone] | 0.06 ± 0.018 | 0.0483 ± 0.0024 | 0.04083 ± 0.00021 | 0.0728 ± 0.0039 | 0.0491 ± 0.00068 | 0.119 ± 0.0032 | 0.126 ± 0.027 | 0.0965 ± 0.065 | 0.157 ± 0.015 | 0.173 ± 0.0091 | 0.0675 ± 0.001 | 0.108 ± 0.046 | 0.116 ± 0.0081 |
| C[C@]12C[C@H](O)[C@H]3[C@@H](CCC4=CC(=O)CC[C@@]43C)[C@@H]1CC[C@@H]2C(=O)CO [Corticosterone] | 0.143 ± 0.0016 | 0.195 ± 0.006 | 0.252 ± 0.011 | 0.143 ± 0.015 | 0.16 ± 0.0065 | 0.134 ± 0.0044 | 0.235 ± 0.059 | 0.268 ± 0.055 | 0.179 ± 0.017 | 0.206 ± 0.032 | 0.418 ± 0.033 | 0.402 ± 0.017 | 0.246 ± 0.0064 |
| CC[N+](CC)(CC)CCC(O)(c1ccccc1)C1CCCCC1 (stereo not drawn) [Tridihexethyl chloride] | 0.2104 ± 0.0021 | 0.298 ± 0.015 | 0.2775 ± 0.0026 | 0.199 ± 0.019 | 0.185 ± 0.015 | 0.144 ± 0.0075 | 0.349 ± 0.028 | 0.369 ± 0.085 | 0.207 ± 0.026 | 0.233 ± 0.037 | 0.437 ± 0.045 | 0.417 ± 0.0044 | 0.335 ± 0.018 |
| C/C=C(/C(=C/C)c1ccc(O)cc1)c1ccc(O)cc1 [Dienestrol] | 0.0526 ± 0.0075 | 0.0496 ± 0.0047 | 0.0394 ± 0.0002 | 0.0419 ± 0.0015 | 0.0393 ± 0.0001 | 0.0759 ± 0.031 | 0.0492 ± 0.0033 | 0.0498 ± 0.0031 | 0.122 ± 0.035 | 0.0554 ± 0.0074 | 0.139 ± 0.14 | 0.0576 ± 0.014 | 0.05137 ± 0.00032 |
| CC(C(=O)O)c1ccc(N2Cc3ccccc3C2=O)cc1 (stereo not drawn) [Indoprofen] | 0.219 ± 0.011 | 0.264 ± 0.018 | 0.249 ± 0.0066 | 0.178 ± 0.0022 | 0.189 ± 0.0034 | 0.128 ± 0.0066 | 0.345 ± 0.075 | 0.353 ± 0.053 | 0.206 ± 0.016 | 0.186 ± 0.0097 | 0.486 ± 0.053 | 0.424 ± 0.013 | 0.361 ± 0.007 |
| CC(=O)NC[C@H]1CN(c2ccc(N3CCOCC3)c(F)c2)C(=O)O1 [Linezolid] | 0.047 ± 0.0002 | 0.0465 ± 0.0021 | 0.0406 ± 0.00046 | 0.0473 ± 0.0018 | 0.0402 ± 0.00055 | 0.0474 ± 0.0016 | 0.072 ± 0.0052 | 0.0786 ± 0.0075 | 0.0899 ± 0.0032 | 0.0871 ± 0.0054 | 0.0669 ± 0.00098 | 0.135 ± 0.055 | 0.0531 ± 0.0013 |
| C1CCC(C(CC2CCCCN2)C2CCCCC2)CC1 (stereo not drawn) [Perhexiline maleate] | 0.0393 ± 0.0002 | 0.0389 ± 0.00046 | 0.03913 ± 0.00021 | 0.0407 ± 0.00064 | 0.03897 ± 0.00023 | 0.0389 ± 0.0004 | 0.04767 ± 0.00047 | 0.048 ± 0.0016 | 0.0462 ± 0.0004 | 0.0474 ± 0.002 | 0.0486 ± 0.00055 | 0.168 ± 0.18 | 0.0522 ± 0.0012 |
| CCc1nc(N)nc(N)c1-c1ccc(Cl)cc1 [Pyrimethamine] | 0.1323 ± 0.0013 | 0.123 ± 0.0079 | 0.0978 ± 0.0026 | 0.123 ± 0.0035 | 0.0795 ± 0.0019 | 0.139 ± 0.002 | 0.17 ± 0.024 | 0.179 ± 0.015 | 0.173 ± 0.016 | 0.191 ± 0.044 | 0.5321 ± 0.0036 | 0.401 ± 0.026 | 0.261 ± 0.018 |
